In PubChem BioAssay:
For some of these results: Measured potencies and affinities stand elsewhere. The source made the active and inactive calls. Unless noted, the rule behind the calls is not given here.

Legend:
[1] = antimalarial activity against Dd2 strain (AID 2302;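 active = growth inhibition above 50% at the single 2 µM test dose, taken to imply half-maximal potency below 2 µM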;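 note: 0% = DMSO untreated growth and 100% = chloroquine plus artemisinin killed control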); settings: P. falciparum Dd2 in RBCs, LDH growth readout, 72 h; at 2 µM; active compounds read high
[2] = HepG2 cytotoxicity, primary screen, cytotoxicity control for P. falciparum antimalarial project, cell-based, ATP luminescence (AID 2303;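 active = inhibition above 50%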;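 note: 0% = DMSO wells and 100% = digitonin-killed cells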); settings: HepG2 viability, 24-48 h, at 10 µM, active compounds read high
[3] = target: L-lactate dehydrogenase (Plasmodium falciparum (isolate CDC / Honduras)) (UniProt Q27743); assay: PfLDH activity inhibition – cell lysate, 3D7 strain, counter-screen for P. falciparum growth inhibition project (AID 2304);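 note: 0% = vehicle and 100% = reference inhibitor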; settings: P. falciparum 3D7 crude extract, LDH APAD/NBT absorbance; at 2 µM; active compounds read high
[4] = inhibition of 3D7 malaria parasite growth – strain 3D7 (AID 2306);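 note: 0% = DMSO wells and 100% = chloroquine plus artemisinin control wells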; settings: P. falciparum 3D7 erythrocytic growth, LDH absorbance, 72 h; at 2 µM; active compounds read high
[5] = target: Calcium-dependent protein kinase 1 (Plasmodium falciparum (isolate 3D7)) (UniProt P62344); assay: PfCDPK1 kinase inhibitors, biochemical, TCAMS library (AID 1159585; cut-off not given, nearly all actives have IC50 up to about 0.98 µM;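 note: inhibitors leave more ATP so luminescence rises with inhibition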); settings: recombinant PfCDPK1, Kinase-Glo ATP depletion luminescence
[6] = target: Plasmodium falciparum protein kinase 6 (PK6, PF3D7_1337100) (UniProt Q8IDW1); assay: PfPK6 kinase inhibitors, biochemical, TCAMS library (AID 1159586); settings: recombinant PfPK6, Kinase-Glo ATP depletion luminescence
[7] = target: Protein kinase 7 (PK7), Plasmodium falciparum 3D7 (PF3D7_0213400) (UniProt Q7YTF7); assay: inhibition of Plasmodium PK7 catalytic activity – biochemical, TCAMS antimalarial set, Kinase-Glo luminescence (AID 1159587); settings: recombinant PfPK7, Kinase-Glo ATP depletion luminescence
[8] = target: Calcium-dependent protein kinase 4 (Plasmodium falciparum (isolate 3D7)) (UniProt Q8IBS5); assay: PfCDPK4 kinase inhibitors, biochemical, TCAMS library (AID 1159588; cut-off not given, nearly all actives have IC50 up to about 0.91 µM); settings: recombinant PfCDPK4, Kinase-Glo ATP depletion luminescence
Sequence of Calcium-dependent protein kinase 4 (Plasmodium falciparum (isolate 3D7)) (Q8IBS5 whole entry, looked up): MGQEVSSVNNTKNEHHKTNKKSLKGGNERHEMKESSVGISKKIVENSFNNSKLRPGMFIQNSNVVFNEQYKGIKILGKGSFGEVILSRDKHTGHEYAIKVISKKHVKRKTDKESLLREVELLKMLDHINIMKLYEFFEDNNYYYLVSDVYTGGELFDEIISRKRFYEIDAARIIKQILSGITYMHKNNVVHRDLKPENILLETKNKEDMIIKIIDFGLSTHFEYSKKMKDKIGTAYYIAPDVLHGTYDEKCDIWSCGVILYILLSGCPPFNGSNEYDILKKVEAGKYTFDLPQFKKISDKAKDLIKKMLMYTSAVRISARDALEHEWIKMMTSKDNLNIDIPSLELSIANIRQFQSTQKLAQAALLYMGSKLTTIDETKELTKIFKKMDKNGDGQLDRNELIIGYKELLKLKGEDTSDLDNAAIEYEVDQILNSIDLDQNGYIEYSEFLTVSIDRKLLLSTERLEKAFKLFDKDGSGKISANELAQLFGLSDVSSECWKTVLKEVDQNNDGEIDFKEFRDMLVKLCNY

Sequence of L-lactate dehydrogenase (Plasmodium falciparum (isolate CDC / Honduras)) (Q27743 whole entry, looked up): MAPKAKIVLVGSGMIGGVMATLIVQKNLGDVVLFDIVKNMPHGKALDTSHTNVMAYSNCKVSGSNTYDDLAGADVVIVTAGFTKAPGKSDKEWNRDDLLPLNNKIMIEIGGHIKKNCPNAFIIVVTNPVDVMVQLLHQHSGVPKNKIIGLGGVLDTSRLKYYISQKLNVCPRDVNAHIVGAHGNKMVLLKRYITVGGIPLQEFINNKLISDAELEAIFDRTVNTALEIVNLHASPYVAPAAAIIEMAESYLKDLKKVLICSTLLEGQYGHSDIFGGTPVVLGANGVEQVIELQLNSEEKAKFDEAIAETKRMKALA
Sequence of Protein kinase 7 (PK7), Plasmodium falciparum 3D7 (PF3D7_0213400) (Q7YTF7 1-343): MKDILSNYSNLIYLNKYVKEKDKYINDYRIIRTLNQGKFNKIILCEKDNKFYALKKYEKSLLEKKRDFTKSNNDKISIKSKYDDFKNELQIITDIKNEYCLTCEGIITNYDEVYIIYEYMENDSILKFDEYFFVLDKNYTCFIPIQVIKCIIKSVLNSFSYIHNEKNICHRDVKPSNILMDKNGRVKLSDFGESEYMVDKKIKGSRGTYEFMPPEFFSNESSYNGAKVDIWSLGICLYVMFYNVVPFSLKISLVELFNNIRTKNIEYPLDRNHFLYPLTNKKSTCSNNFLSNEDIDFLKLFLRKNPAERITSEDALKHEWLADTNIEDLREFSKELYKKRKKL
Sequence of Plasmodium falciparum protein kinase 6 (PK6, PF3D7_1337100) (Q8IDW1 1-305): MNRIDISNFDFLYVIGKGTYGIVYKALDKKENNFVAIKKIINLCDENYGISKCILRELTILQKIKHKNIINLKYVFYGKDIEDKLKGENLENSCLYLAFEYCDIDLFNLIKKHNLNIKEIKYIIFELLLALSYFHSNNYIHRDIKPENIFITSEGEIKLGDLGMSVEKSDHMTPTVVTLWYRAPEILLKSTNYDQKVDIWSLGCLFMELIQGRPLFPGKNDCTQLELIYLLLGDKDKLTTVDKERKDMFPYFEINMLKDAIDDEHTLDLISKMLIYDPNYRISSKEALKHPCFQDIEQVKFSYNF
Sequence of Calcium-dependent protein kinase 1 (Plasmodium falciparum (isolate 3D7)) (P62344 whole entry, looked up): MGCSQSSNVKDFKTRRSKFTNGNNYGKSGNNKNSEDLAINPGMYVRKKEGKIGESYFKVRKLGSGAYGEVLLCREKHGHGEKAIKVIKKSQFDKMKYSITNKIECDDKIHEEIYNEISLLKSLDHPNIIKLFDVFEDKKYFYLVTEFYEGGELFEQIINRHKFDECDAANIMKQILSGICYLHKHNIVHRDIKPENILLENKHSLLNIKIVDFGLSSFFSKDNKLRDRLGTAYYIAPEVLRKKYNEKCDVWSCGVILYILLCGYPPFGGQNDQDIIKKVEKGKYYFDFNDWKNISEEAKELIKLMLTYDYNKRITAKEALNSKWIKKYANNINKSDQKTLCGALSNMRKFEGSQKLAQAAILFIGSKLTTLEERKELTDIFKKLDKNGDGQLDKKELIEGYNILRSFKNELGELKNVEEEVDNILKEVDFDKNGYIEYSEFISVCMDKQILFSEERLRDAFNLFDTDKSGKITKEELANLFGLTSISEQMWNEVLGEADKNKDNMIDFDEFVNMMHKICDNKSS

Cc1c(F)cc(C(=O)NC2CC2)cc1-c1ccc2c(c1)c(C)nn2S(=O)(=O)c1cccs1
active: growth inhibition [1] 92% | growth inhibition [4] 91%
inactive: inhibition [2] 34% | inhibition [3] -3% | outcome [5] | outcome [6] | outcome [7] | outcome [8]

CC(C)[C@@H]1c2ccc(O)cc2C[C@H]2C(=O)N(C3CCCCC3)C(=O)N21
inactive: inhibition [2] 2% | inhibition [3] 0% | outcome [5] | outcome [6] | outcome [7] | outcome [8]
active: growth inhibition [1] 88% | growth inhibition [4] 95%

FC(F)(F)c1ccc(CSc2ccc3nnc(-c4ccccn4)n3n2)cc1
inactive: inhibition [2] -2% | inhibition [3] -1% | outcome [5] | outcome [6] | outcome [7] | outcome [8]
active: growth inhibition [1] 54% | growth inhibition [4] 95%

Cc1cc(NCCC(=O)NCCOc2ccccc2)nc(Nc2ccccc2)n1
inactive: inhibition [2] 26% | inhibition [3] -1% | outcome [5] | outcome [6] | outcome [7] | outcome [8]
active: growth inhibition [1] 55% | growth inhibition [4] 94%

c1ccc(CCNc2ncnc3c2[nH]c2ccccc23)cc1
inactive: inhibition [3] -1% | outcome [5] | outcome [6] | outcome [7] | outcome [8]
active: growth inhibition [1] 94% | inhibition [2] 50% | growth inhibition [4] 95%

O=C(Nc1ccc(-c2csc(-c3nc4ccccc4[nH]3)c2)cc1)Nc1ccc(F)c(F)c1F
inactive: inhibition [3] 2% | outcome [5] | outcome [6] | outcome [7] | outcome [8]
active: growth inhibition [1] 64% | inhibition [2] 67% | growth inhibition [4] 100%

O=S(=O)(NCCN1CCCC1)c1ccc(-c2cccc(CNC3Cc4ccccc4C3)c2)cc1F
inactive: inhibition [2] 41% | inhibition [3] -1% | outcome [5] | outcome [6] | outcome [7] | outcome [8]
active: growth inhibition [1] 62% | growth inhibition [4] 98%

COc1ccc2nccc([C@@H](O)CN3CCC(NCc4cc5ccccc5cn4)CC3)c2n1
active: growth inhibition [4] 93%
inactive: growth inhibition [1] 14% | inhibition [2] 3% | inhibition [3] -2% | outcome [5] | outcome [6] | outcome [7] | outcome [8]

Cc1cc(C=C(P(=O)(OC(C)C)OC(C)C)P(=O)(OC(C)C)OC(C)C)c2ccccc2c1O
active: growth inhibition [1] 54% | growth inhibition [4] 85%
inactive: inhibition [2] 15% | inhibition [3] -6% | outcome [5] | outcome [6] | outcome [7] | outcome [8]

Cc1cc(N)nc2ccc(-c3ccc(CCN)cc3)cc12
active: growth inhibition [4] 101%
inactive: growth inhibition [1] 48% | inhibition [2] 31% | inhibition [3] -4% | outcome [5] | outcome [6] | outcome [7] | outcome [8]

Cn1nc(-c2ccccc2F)c2cc(C(=O)Nc3cccnc3)sc21
active: growth inhibition [1] 82% | growth inhibition [4] 92%
inactive: inhibition [2] 5% | inhibition [3] 3% | outcome [5] | outcome [6] | outcome [7] | outcome [8]

CCCCCC(C)N=C(Nc1ccc(C#N)cc1O)Nc1cccc(Cl)c1Cl (stereo not drawn)
inactive: inhibition [2] 28% | inhibition [3] -5% | outcome [5] | outcome [6] | outcome [7] | outcome [8]
active: growth inhibition [1] 98% | growth inhibition [4] 100%

CCOC(=O)c1ccc(NC(=O)c2ccccc2C(=O)O)cc1
inactive: growth inhibition [1] 0% | inhibition [2] 2% | inhibition [3] -3% | outcome [5] | outcome [6] | outcome [7] | outcome [8]
active: growth inhibition [4] 92%

Cc1ccc(C(=O)Nc2ccc(C)c(OC3CCN(CCC(C)C)C3)c2)cc1 (stereo not drawn)
inactive: inhibition [2] 6% | inhibition [3] -13% | outcome [5] | outcome [6] | outcome [7] | outcome [8]
active: growth inhibition [1] 53% | growth inhibition [4] 99%

O=C(Nc1ccc(Cl)cc1C(=O)Nc1cccc(F)c1)c1ccc([N+](=O)[O-])cc1
active: growth inhibition [1] 54% | growth inhibition [4] 89%
inactive: inhibition [2] 10% | inhibition [3] 0% | outcome [5] | outcome [6] | outcome [7] | outcome [8]

C=CCC1OC(=O)c2cc(OC)cc(OC)c21 (stereo not drawn)
active: growth inhibition [1] 100% | inhibition [2] 100% | growth inhibition [4] 95%
inactive: inhibition [3] 2% | outcome [5] | outcome [6] | outcome [7] | outcome [8]

Cc1cc(NC(=O)NCCN2CCC(NC(=O)c3ccc(C(F)(F)F)cc3)CC2)c2ccccc2n1
inactive: inhibition [2] 3% | inhibition [3] -3% | outcome [5] | outcome [6] | outcome [7] | outcome [8]
active: growth inhibition [1] 75% | growth inhibition [4] 98%

N#Cc1ccc(CN2CCC(Oc3ccc(NC(=O)c4ccsc4)cc3Cl)C2)cc1 (stereo not drawn)
inactive: inhibition [2] 29% | inhibition [3] -2% | outcome [5] | outcome [6] | outcome [7] | outcome [8]
active: growth inhibition [1] 79% | growth inhibition [4] 88%

O=C(NC1CC1)c1ccc(Cn2c(SCc3cccc([N+](=O)[O-])c3)nc3ccccc3c2=O)cc1
inactive: inhibition [2] 12% | inhibition [3] 1% | outcome [5] | outcome [6] | outcome [7] | outcome [8]
active: growth inhibition [1] 65% | growth inhibition [4] 91%

O=C(NCC1CCN(CCN2CCC(c3cn(CCO)c4ccccc34)CC2)CC1)c1ccc(-c2ccc(C(F)(F)F)cc2)cc1
active: growth inhibition [1] 100% | inhibition [2] 100% | growth inhibition [4] 101%
inactive: inhibition [3] 0% | outcome [5] | outcome [6] | outcome [7] | outcome [8]

COc1cc(C(=O)N2N=C(c3c(-c4ccccc4)c4cc(Br)ccc4[nH]c3=O)CC2c2cccc([N+](=O)[O-])c2)cc(OC)c1OC (stereo not drawn)
active: growth inhibition [1] 95% | growth inhibition [4] 93%
inactive: inhibition [2] 1% | inhibition [3] 4% | outcome [5] | outcome [6] | outcome [7] | outcome [8]

COc1cc(Cc2cnc(N)nc2N)cc(OCCn2ccccc2=O)c1OC
inactive: growth inhibition [1] -3% | inhibition [2] 4% | inhibition [3] 2% | outcome [5] | outcome [6] | outcome [7] | outcome [8]
active: growth inhibition [4] 97%

Cc1cccc2[nH]c(-c3cccc(-c4cccc(NC(=O)Nc5ccc(F)c(F)c5F)c4)c3)nc12
inactive: inhibition [2] 32% | inhibition [3] 4% | outcome [5] | outcome [6] | outcome [7] | outcome [8]
active: growth inhibition [1] 99% | growth inhibition [4] 100%

Cn1nc(-c2ccc(CNC3CCc4ccccc43)cc2)c2cnc(NCCN3CCCC3)nc21 (stereo not drawn)
active: growth inhibition [4] 99%
inactive: growth inhibition [1] 17% | inhibition [2] 21% | inhibition [3] -2% | outcome [5] | outcome [6] | outcome [7] | outcome [8]

COc1ccc(Nc2ccnc3cc(-c4ccccn4)ccc23)cc1OC
active: growth inhibition [4] 91%
inactive: growth inhibition [1] 26% | inhibition [2] 14% | inhibition [3] 1% | outcome [5] | outcome [6] | outcome [7] | outcome [8]

CCCCCOc1ccc(C(O)C(CN2CCCCC2)c2ccccc2)cc1 (stereo not drawn)
inactive: inhibition [2] 11% | inhibition [3] 5% | outcome [5] | outcome [6] | outcome [7] | outcome [8]
active: growth inhibition [1] 95% | growth inhibition [4] 98%

CNc1nc(Nc2ccccc2C)nc2ccccc12
active: growth inhibition [1] 81% | growth inhibition [4] 101%
inactive: inhibition [2] 17% | inhibition [3] -1% | outcome [5] | outcome [6] | outcome [7] | outcome [8]

Cn1cncc1C(=O)Nc1cccc(-c2cccc(-c3nc4ccc(F)cc4[nH]3)c2)c1
active: growth inhibition [4] 102%
inactive: growth inhibition [1] 45% | inhibition [2] 16% | inhibition [3] 3% | outcome [5] | outcome [6] | outcome [7] | outcome [8]

COc1ccc(NC(=O)Nc2nc3ccccc3s2)cc1N1CCN(C)CC1
active: growth inhibition [4] 95%
inactive: growth inhibition [1] 22% | inhibition [2] 6% | inhibition [3] -1% | outcome [5] | outcome [6] | outcome [7] | outcome [8]

COC(=O)c1cccc(C#CCCOCCCCCCNC[C@H](O)c2cc(Cl)c(N)c(Cl)c2)c1
active: growth inhibition [1] 88% | growth inhibition [4] 97%
inactive: inhibition [2] 12% | inhibition [3] -3% | outcome [5] | outcome [6] | outcome [7] | outcome [8]

O=C1Nc2cccc3c2C1(CCCCN1CCC(c2c(-c4ccccc4)[nH]c4ccccc24)CC1)CCC3 (stereo not drawn)
active: growth inhibition [4] 84%
inactive: growth inhibition [1] 33% | inhibition [2] 18% | inhibition [3] -1% | outcome [5] | outcome [6] | outcome [7] | outcome [8]

Cc1cc(CN2CCC(N3CC(c4ccccc4)(c4ccccc4)OC3=O)C2)ccc1O (stereo not drawn)
inactive: inhibition [2] -3% | inhibition [3] 1% | outcome [5] | outcome [6] | outcome [7] | outcome [8]
active: growth inhibition [1] 68% | growth inhibition [4] 96%

Cn1cncc1C(=O)Nc1ccc(-c2cccc(-c3nc4ccc(C(F)(F)F)cc4[nH]3)c2)cc1
inactive: growth inhibition [1] 3% | inhibition [2] 34% | inhibition [3] 4% | outcome [5] | outcome [6] | outcome [7] | outcome [8]
active: growth inhibition [4] 100%

CNCCNCc1ccc(-c2ccc(-c3nc4c(C)cccc4[nH]3)cc2)cc1
inactive: inhibition [2] 19% | inhibition [3] -5% | outcome [5] | outcome [6] | outcome [7] | outcome [8]
active: growth inhibition [1] 79% | growth inhibition [4] 96%

COc1ccc(NC(=O)[C@H](Cc2ccccc2)Nc2cc(C)nc(NCCc3ccccn3)n2)cc1
inactive: growth inhibition [1] 39% | inhibition [2] -7% | inhibition [3] -3% | outcome [5] | outcome [6] | outcome [7] | outcome [8]
active: growth inhibition [4] 99%

CC(=O)Nc1ccc(C(=O)N2CCN(c3ccnc4cc(Cl)ccc34)CC2)cc1
inactive: growth inhibition [1] 43% | inhibition [2] 2% | inhibition [3] -5% | outcome [5] | outcome [6] | outcome [7] | outcome [8]
active: growth inhibition [4] 93%

CC(C)c1ccc(CN2CCC(CNC(=O)c3cc(-c4cccc(C(F)(F)F)c4)cs3)C2)cc1 (stereo not drawn)
active: growth inhibition [1] 60% | growth inhibition [4] 99%
inactive: inhibition [2] 36% | inhibition [3] 5% | outcome [5] | outcome [6] | outcome [7] | outcome [8]

CCOc1cc(-c2nnc3[nH]c(=O)n(C)c(=O)c3n2)ccc1OC(C)C
active: growth inhibition [1] 86% | growth inhibition [4] 97%
inactive: inhibition [2] 15% | inhibition [3] 1% | outcome [5] | outcome [6] | outcome [7] | outcome [8]

CC1(C)N=C(N)N=C(N)N1c1ccc(Cl)c(Cl)c1
inactive: inhibition [3] 0% | outcome [5] | outcome [6] | outcome [7] | outcome [8]
active: growth inhibition [1] 56% | inhibition [2] 67% | growth inhibition [4] 95%

O=S(=O)(c1ccc(NC(=S)NN=Cc2ccccn2)cc1)N1CCCCC1
inactive: inhibition [2] 43% | inhibition [3] -5% | outcome [5] | outcome [6] | outcome [7] | outcome [8]
active: growth inhibition [1] 56% | growth inhibition [4] 98%

Cc1cc(NN=CC=Cc2ccccc2)c2cc(F)ccc2n1
active: growth inhibition [4] 101%
inactive: growth inhibition [1] 36% | inhibition [2] 8% | inhibition [3] -2% | outcome [5] | outcome [6] | outcome [7] | outcome [8]
